Data: PubChem BioAssay (NCI)
This is part of a sample that, as a whole, favours compounds with a hit. Of some 83,000 tested, about 20% had one in any assay.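 Step 1: grow cells in 96-well plates. Step 2: add test compound at a single concentration. Step 3: incubate 48 h. Step 4: record percent growth.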 Values without a mark were called inactive. The source made the active and inactive calls. How the source made its calls: active means growth percent below 10; inactive means the rest.

Experiments:
Assay in all cases: NCI-60 one-dose screen, 48 h (100 = growth as untreated, 0 = no growth, -100 = all killed)
Details in all cases: 10 µM unless noted
[1] = test system: NCI-H23 lung
[2] = test system: NCI-H322M lung
[3] = test system: HOP-62 NSCLC
[4] = test system: NCI-H460 lung
[5] = test system: NCI-H522 lung
[6] = test system: A549/ATCC NSCLC
[7] = test system: 786-0 renal
[8] = test system: COLO 205 colon
[9] = test system: HOP-92 NSCLC
[10] = test system: NCI-H226 lung

| SMILES | growth [1] | growth [2] | growth [3] | growth [4] | growth [5] | growth [6] | growth [7] | growth [8] | growth [9] | growth [10] [%] |
| --- | --- | --- | --- | --- | --- | --- | --- | --- | --- | --- |
| C#CCNC(=O)[C@H](CC)[C@H]1CC[C@H](C)[C@H]([C@@H](C)[C@H](O)[C@H](C)C(=O)[C@H](CC)C2O[C@]3(C=CC(=O)[C@]4(CC[C@@](C)([C@H]5CC[C@](O)(CC)[C@H](C)O5)O4)O3)[C@H](C)C[C@@H]2C)O1 (stereo not given in full) | 42.4% | 53.8% | 61.8% | 35.5% | 32.3% | 44% | 70.5% | 10.8% | – | – |
| O=C1C(Cl)=C(NCCCCCCNC2=C(Cl)C(=O)c3ccccc3C2=O)C(=O)c2ccccc21 | 61.8% | 92.2% | 112% | 94.8% | 90.7% | 102% | 114% | 86.2% | 86.2% | – |
| C=CC[Se]C(=O)Cc1c(C)n(C(=O)c2ccc(Cl)cc2)c2ccc(OC)cc12 | -18.2% (active) | -29.5% (active) | -16.6% (active) | -6.72% (active) | 8.54% (active) | -5.21% (active) | -50.5% (active) | -32.1% (active) | -21.6% (active) | – |
| CCCCn1c(=O)[nH]c(N)c([C@@H]2c3c([nH]c(=O)n(CCCC)c3=O)Oc3ccc4ccccc4c32)c1=O | 13% | 74.9% | 73.6% | 15.4% | 59% | 94.6% | 77.8% | 59.3% | 83.3% | – |
| CN(C)CCNC(=O)c1cc2c3cc(Cl)ccc3[nH]c2c2ncccc12 | 32.5% | 31.4% | 24.4% | -0.295% (active) | 21.2% | 9.53% (active) | 11.4% | -17.9% (active) | 2.92% (active) | – |
| COCCOc1cc2ncnc(N3CCN(c4ncc(S(=O)(=O)N5CCCCC5)cn4)CC3)c2cc1OCCOC | 91.5% | 96.5% | 118% | 103% | 84.4% | 102% | 108% | 121% | 89.5% | – |
| CCOC(=O)C1=C(c2ccccc2)N=C2SC=C(c3ccc(Cl)cc3)N2C1c1ccc(Br)cc1 (stereo not given) | 69.8% | 90.9% | 90.7% | 85% | 69.3% | 84.5% | 80.6% | 83.1% | 56.1% | – |
| C=C(CBr)[C@@H]1CC[C@]2(C(=O)O)CC[C@]3(C)[C@H](CC[C@@H]4[C@@]5(C)CCC(=O)C(C)(C)[C@@H]5CC[C@]43C)[C@@H]12 | 85.8% | 92.2% | – | 81.3% | 46.5% | 57.7% | 106% | 99.9% | 72.3% | 73.2 |
| Cn1cc(-c2csc(-c3cn(C(=O)OC(C)(C)C)c4ccc(Br)cc34)n2)c2ccnc(Cl)c21 | 81.7% | 85.3% | 68.5% | 68.7% | 66.7% | 70.3% | 74.7% | 90.9% | 58.8% | – |
| CN(C)c1ccc(C(=O)OCCCCCCl)cc1 | 90.7% | 85.4% | 91.8% | 104% | 89.2% | 100% | 95.3% | 110% | 89.3% | – |
| COc1ccc(/C=C(\C#N)n2nnc3ccc(Cl)cc32)cc1 | 71% | 80.8% | – | 83.9% | 17.8% | 58.9% | 39.8% | 83.1% | 74.2% | 105 |
| CCOC(=O)C1=C(c2ccccc2)N=C2SC=C(c3ccc(Cl)cc3)N2C1c1ccc(Cl)cc1 (stereo not given) | 64.2% | 88.5% | 91.6% | 83.3% | 79.9% | 77% | 84.4% | 76.2% | 69.8% | – |
| N#Cc1c(-c2ccccc2)cc(-c2ccc(Nc3nc(Nc4ccc(Cl)cc4)nc(Nc4ccc(Cl)cc4)n3)cc2)nc1N | 39.2% | 87% | 99% | 48.2% | 80.7% | 28.8% | 46.7% | -25.3% (active) | -72.5% (active) | – |
| O=C(c1ccncc1)N1N=C(c2ccc(Cl)cc2)C[C@H]1c1cn(-c2ccccc2)nc1-c1ccccc1 | 91.5% | 92.7% | 92.8% | 88.2% | 96.1% | 81.7% | 97.9% | 119% | 67% | – |
| O=C(/C=C/c1cccc(Cl)c1)c1ccc(Nc2nc(Nc3ccc(F)cc3)nc(Nc3ccc(Cl)cc3)n2)cc1 | 97.9% | 96.6% | 91.9% | 143% | 102% | 87.1% | 99.1% | 108% | 72.9% | – |
| COc1ccc(CNc2c3ccccc3nc3ccccc23)cc1 | 38.8% | 47.1% | – | 9.69% (active) | 53% | 28.9% | 32.4% | 11.6% | 24.6% | – |
| C=CCc1c(O)c(C(=O)/C=C/c2ccccc2)c(OC)c2ccoc12 | 53.4% | 61.9% | 88% | 16.8% | 37.9% | 44.7% | 71.3% | 59.5% | 47.3% | – |
| COC(=O)[C@@H](CCCCNC(=O)[C@]12CCC(C)(C)C[C@@H]1C1=CC[C@@H]3[C@@]4(C)C/C(=C/c5ccco5)C(=O)C(C)(C)[C@@H]4CC[C@@]3(C)[C@]1(C)CC2)NC(=O)[C@]12CCC(C)(C)C[C@@H]1C1=CC[C@@H]3[C@@]4(C)C/C(=C/c5ccco5)C(=O)C(C)(C)[C@@H]4CC[C@@]3(C)[C@]1(C)CC2 | 106% | 93.9% | 104% | 107% | 94.1% | 100% | 104% | 120% | 114% | – |
